FAS TE block = inhibitors of human fatty acid synthase thioesterase domain | recombinant FAS-TE, OMFH fluorogenic substrate, fluorescence endpoint | inhibition, % at 15 µM | 360,000 compounds, 0.67% hits | AID 602261;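 active = compounds whose normalised, plate-corrected inhibition of enzyme fluorescence in the single-dose primary screen is 50% or more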;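 also: 0% = DMSO with enzyme and 100% = substrate without enzyme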
GRIN3A LBD mod = NR3A (human) ligand-binding domain modulation; NR3A LBD differential scanning fluorimetry, Tm shift; 0% = protein alone, 100% = glycine-bound protein; Tm shift relative to glycine control, % at 25 µM; 340,000 compounds, 2.5% hits; AID 1259313;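 active = melting temperature shift of at least 10% of the positive control shift, at one fixed dose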
aDG glyco up = alpha-DG glycosylation activation. Pro5-aDG cells, alpha-DG glycosylation AlphaScreen (IIH6); 0% Pro5, 100% B10-LARGE cell signal. activation, % at 10 µM. 360,000 compounds, 0.22% hits;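 active = activation of at least 8% versus controls, or a plate z-score of at least 8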;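 also: Pro5 are CHO cells carrying HIG-tagged alpha-DG that lacks glycosylation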
ADAM17 inh = inhibits human ADAM17; P78536; recombinant ADAM17, EDANS/DABCYL FRET peptide cleavage; inhibition, % at 6.95 µM; 370,000 compounds, 0.83% hits; AID 720648;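 active = inhibition above the mean of compounds lying between control limits plus 3 SD, set per campaign, cut at about 8.5% in these data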;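 also: 0% = DMSO-only wells as the low control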
ADAM10 inh = ADAM10 inhibition, QFRET primary screen. 370,000 compounds, 0.62% hits. inhibition, % at 7 µM. recombinant ADAM10, EDANS/DABCYL FRET peptide cleavage, 3 h. AID 720582. O14672;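 active = inhibition above a per-campaign cutoff equal to the mean of compounds falling between control-based bounds plus 3 SD, cut at about 20% in these data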;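 also: 0% = DMSO wells while the 100% control is not disclosed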
Target sequence (O14672 214-748 limits assumed): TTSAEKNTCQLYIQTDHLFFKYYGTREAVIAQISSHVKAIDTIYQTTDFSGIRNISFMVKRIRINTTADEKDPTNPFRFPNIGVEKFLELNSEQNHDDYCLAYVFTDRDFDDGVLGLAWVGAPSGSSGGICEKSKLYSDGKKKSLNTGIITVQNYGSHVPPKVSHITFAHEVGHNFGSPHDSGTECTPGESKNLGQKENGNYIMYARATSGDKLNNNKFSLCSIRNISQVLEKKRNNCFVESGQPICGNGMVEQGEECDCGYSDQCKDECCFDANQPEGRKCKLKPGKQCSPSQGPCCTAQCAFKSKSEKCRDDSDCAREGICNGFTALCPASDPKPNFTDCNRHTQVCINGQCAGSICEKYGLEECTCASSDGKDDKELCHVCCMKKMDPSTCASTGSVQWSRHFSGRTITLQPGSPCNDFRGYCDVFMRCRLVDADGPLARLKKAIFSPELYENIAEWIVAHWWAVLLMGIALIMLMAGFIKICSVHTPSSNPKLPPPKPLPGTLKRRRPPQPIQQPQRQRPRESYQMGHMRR
ADAM10 confirm = confirmation of inhibitors of human ADAM10 | 2,100 compounds, 1% hits | ADAM10 QFRET peptide cleavage, EDANS fluorescence | AID 743208 | inhibition, % at 6.95 µM | shares compounds with ADAM10 inh;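 active = inhibition above about 20% chosen separately for each screening run, limit read from the data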;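 also: 0% = DMSO wells and 100% = marimastat wells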
ADAM17 ctr = counter-screen for ADAM10 exosite inhibitors: inhibitors of human ADAM17. shares compounds with ADAM10 inh. ADAM17 QFRET peptide cleavage, EDANS fluorescence. inhibition, % at 6.95 µM. 2,100 compounds, 0.5% hits;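 active = mean triplicate inhibition above the solvent-only control wells' mean plus 3 SD, cut at about 12% in these data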;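 also: 0% = DMSO wells and 100% = marimastat wells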
ADAM10 ctr = inhibits human ADAM10 in ADAM17 exosite counter-screen. shares compounds with ADAM17 inh. recombinant ADAM10, EDANS/DABCYL FRET peptide cleavage, 3 h. inhibition, % at 6.95 µM. 2,900 compounds, 47% hits;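 active = mean inhibition over the triplicate runs exceeds the activity threshold set in the earlier primary screen, cut at about 20% in these data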;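 also: 0% = DMSO wells and 100% = marimastat wells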
ADAM17 confirm = confirmation of inhibitors of human ADAM17; shares compounds with ADAM17 inh; recombinant ADAM17, EDANS/DABCYL QFRET peptide cleavage; inhibition, % at 6.95 µM; 2,900 compounds, 65% hits; AID 743257;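 active = mean inhibition across replicates above the hit cutoff set in the primary screen, cut at about 8.5% in these data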;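 also: 0% = DMSO wells and 100% = marimastat wells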
Starred values were filed as active, the others as inactive; . = not tested or not shown. Sampled rows, rich in hits. Any-hit rate of the full collection: about 4%.

SMILES	FAS TE block	GRIN3A LBD mod	aDG glyco up	ADAM17 inh	ADAM10 inh	ADAM10 confirm	ADAM17 ctr	ADAM10 ctr	ADAM17 confirm
C/C(=N\N=C(/N)SC1CC(=O)N(c2ccc(Br)cc2)C1=O)c1cccs1 (stereo not given)	24	12*	0	12*	24*	5	2	20	20*
COc1ccccc1N(Cc1ccccc1)S(=O)(=O)c1cccc(C(=O)Nc2cccc(C)n2)c1	31	-4	0	10*	23*	10	3	10	9.6*
COc1ccc(/C=N/NS(=O)(=O)c2ccccc2)cc1OS(=O)(=O)c1ccccc1	9	0	0	2	9	.	.	.	.
O=C(Cc1ccc(Br)cc1)Nc1cccc(S(=O)(=O)N2CCCCC2)c1	25	.	1	12*	23*	3	2	7	6
O=C(CSc1nnc(Cc2ccccc2)o1)NCc1ccc2c(c1)OCO2	-6	0	0	-1	-12	.	.	.	.
O=C(NCc1cccc(Cl)c1)c1ccc(S(=O)(=O)Nc2cccc(C(F)(F)F)c2)cc1	26	28*	0	15*	39*	5	1	34*	18*
CCOc1cc(N2CCCC2)ccc1[N+](=O)[O-]	-8	1	0	9.3*	20*	1	0	17	7
CCCCNC(=O)C[C@H]1C[C@@]2(C(=O)OC)C(=C[C@H](C(C)(C)C)O[C@@H]2C)N(Cc2cccc3ccccc23)C1=O	.	.	.	15*	29*	6	2	26*	17*
C[C@H](CO)N1C[C@H](C)[C@H](CN(C)S(=O)(=O)c2cccs2)Oc2ccc(NC(=O)Nc3ccc4c(c3)OCO4)cc2CC1=O	4	-1	0	13*	27*	2	0	16	14*
COc1cccc(NC(=O)CSc2nnc(NC(=O)c3ccco3)s2)c1	-7	7	0	2	-2	.	.	.	.
CCn1c(CNc2nc(-c3ccccc3)cs2)nnc1SCC(=O)NCc1ccccc1	9	-3	0	11*	20*	2	0	10	13*
O=C(CCC1CCCN(Cc2cccc3c2OCO3)C1)NCc1ccc(F)c(F)c1 (stereo not given)	-1	2	0	-1	-3	.	.	.	.
CC(=O)c1cccc(-c2ccnc3c2CC(C(=O)Nc2ccc(Cl)c(C(F)(F)F)c2)O3)c1 (stereo not given)	33	.	1	8	26*	4	2	.	.
O=C(NO)c1ccc(OC(F)F)cc1	-6	-6	0	15*	25*	11	2	15	19*
N#CCSc1ccc(S(=O)(=O)N2CCOCC2)cn1	-7	4	0	-5	-17	.	.	.	.
CC(=O)Nc1ccc(S(=O)(=O)NNC(=O)c2cccc(Br)c2)cc1	-9	-2	0	1	12	.	.	.	.
Cc1[nH]c2ccccc2c1C(=O)COC(=O)C1CC(=O)N(Cc2ccccc2)C1 (stereo not given)	-1	-1	0	-1	8	.	.	.	.
Cc1ccc(-c2cc(C(=O)Nc3ccc(S(=O)(=O)Nc4ncccn4)cc3)c3ccccc3n2)cc1	1	-3	0	3	1	.	.	.	.
O=C(Nc1ccc(C(F)(F)F)cc1)C1CCCCN1S(=O)(=O)c1ccccc1 (stereo not given)	24	-2	0	10*	28*	4	1	15	7
CCc1ccccc1NCC(=O)Nc1ccc(Cl)c(C(F)(F)F)c1	46	21*	0	17*	35*	6	3	40*	19*
COc1ccc(-c2n[nH]c(C)c2-c2cnn(-c3ccccc3)c2)c(O)c1	9	-3	0	15*	30*	3	1	23*	14*
CC(C)C[C@H](NC(=O)c1nc[nH]c1C(=O)NCC(=O)OC(C)(C)C)C(=O)OCc1ccccc1	30	-23	0	14*	30*	3	1	36*	19*
Cc1cccc(NC(=S)N/N=C/c2ccc(Cl)c([N+](=O)[O-])c2)c1	-4	5	0	-6	-4	.	.	.	.
Cn1nc(C(C)(C)C)cc1C(=O)N1CCCCC1c1cc(C(=O)Nc2ccc(F)c(Cl)c2)no1 (stereo not given)	22	.	3	12*	20*	5	2	20*	12*
C[C@H](CO)N1C[C@H](C)[C@@H](CN(C)S(=O)(=O)c2ccccc2)Oc2ccc(NC(=O)Nc3ccc(C(F)(F)F)cc3)cc2C1=O	12	23*	0	8.8*	33*	9	2	40*	24*
SMILES	FAS TE block	GRIN3A LBD mod	aDG glyco up	ADAM17 inh	ADAM10 inh	ADAM10 confirm	ADAM17 ctr	ADAM10 ctr	ADAM17 confirm
CC1CCN(c2oc(-c3ccccc3Cl)nc2C#N)CC1	28	-12	0	-35	-111	.	.	.	.
COc1ccc(C(CC(=O)c2ccccc2)CC(=O)c2ccccc2)cc1	34	1	0	11*	20*	2	1	5	5
CC(=O)c1sc(Nc2ccccc2)nc1C	-12	.	0	-2	-9	.	.	.	.
C=CCC[C@@H](Cc1ccc(F)cc1)C(=O)OC[C@@H](NC(=O)[C@@H](CC=C)CC(=O)N(CCO)Cc1ccccc1)c1ccccc1	20	-9	0	26*	47*	7	3	44*	22*
COC(=O)c1ccc(NC(=O)CSc2ccccc2)cc1	-4	-10	0	3	3	.	.	.	.
Cc1nnc(SCC(=O)N(Cc2ccccc2)C(C)(C)C)[nH]c1=O	-4	0	0	3	2	.	.	.	.
C[C@@H](NC(=O)c1nc[nH]c1C(=O)N[C@@H](CCCCNC(=O)OC(C)(C)C)C(=O)OC(C)(C)C)c1ccccc1	18	-13	0	22*	43*	-1	0	37*	16*
COc1ccc(OC)c(NC(=O)CNC(c2ccccc2)c2ccccc2)c1	24	0	0	14*	24*	5	2	37*	14*
Cc1[nH]c2ccccc2c1C(=O)C(=O)N1CCN(c2cccc(Cl)c2)CC1	13	2	0	18*	24*	2	0	25*	8.8*
CCOC(=O)COc1ccc2c(c1)c(C(C)=O)c(C)n2-c1ccc(OC)cc1	12	-3	0	7	21*	3	1	.	.
COc1cc(C(=O)OCC(=O)Nc2ccccc2C(=O)NC2CC2)c([N+](=O)[O-])cc1OC	1	0	0	1	-4	.	.	.	.

High-throughput results from PubChem BioAssay.
